PubChem BioAssay (NCI)
About 83,000 compounds went through this panel and 20% of them were active in at least one assay; those are over-represented in the sample as a whole.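 Values shown are percent growth following 48 h exposure of cells in 96-well plates to a single concentration of compound; below 10 was considered active.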 A number with no mark means an inactive call. Activity calls are given as the source filed them.

Experiments:
Assay in all cases: NCI-60 one-dose screen, 48 h (100 = growth as untreated, 0 = no growth, -100 = all killed)
Settings in all cases: 10 µM unless noted
T-47D breast = test system: T-47D breast
BT-549 breast = test system: BT-549 breast
MDA-MB-435 melanoma = test system: MDA-MB-435 melanoma
SW-620 colon = test system: SW-620 colon
MCF7 breast = test system: MCF7 breast
HCT-116 colon = test system: HCT-116 colon
HCC-2998 colon = test system: HCC-2998 colon
KM12 colon = test system: KM12 colon

| Compound | growth (T-47D breast) | growth (BT-549 breast) | growth (MDA-MB-435 melanoma) | growth (SW-620 colon) | growth (MCF7 breast) | growth (HCT-116 colon) | growth (HCC-2998 colon) | growth (KM12 colon) |
| --- | --- | --- | --- | --- | --- | --- | --- | --- |
| O=C(CCCCCCN1CC(=O)N2[C@@H](c3ccc(Cl)s3)c3[nH]c4ccccc4c3C[C@H]2C1=O)NO | 27.5% | 85.7% | 23.9% | 33.2% | 14.7% | 13% | 37.6% | 71.9% |
| CC(C)[C@H]1c2[nH]c3ccccc3c2C[C@H]2C(=O)N(CCCCCCC(=O)NO)CC(=O)N12 | 62.4% | 101% | 74.9% | 82.3% | 59.5% | 59.2% | 102% | 88.8% |
| O=C(/C=C/c1cc(Cl)ccc1Cl)Nc1ncc(Cc2ccc(Cl)cc2)s1 | 63.8% | -46.5% (active) | -37% (active) | 20.8% | 16.2% | 2.67% (active) | 13.3% | 13.1% |
| Brc1cccc(-c2cc(-c3ccc4c(c3)OC=CO4)[nH]n2)c1 | 44.3% | 63.8% | -25.2% (active) | 31.5% | 10.1% | 23.3% | 59.8% | 38.1% |
| c1ccc(-c2cn3c(-c4c[nH]c5ccccc45)csc3n2)cc1 | 31.9% | 41.4% | 74.7% | 72.1% | 40.3% | 64.5% | 71.3% | 44.7% |
| CCOC(=O)c1cccc(NC2=C(Cl)C(=O)c3nc(C)ccc3C2=O)c1 | 56.4% | 121% | 108% | 84.3% | 76% | 76.7% | 122% | 105% |
| CN1CCN(Cc2ccc(NC(=O)c3cncc(C#Cc4cnc5ccc(N)nn45)c3)cc2C(F)(F)F)CC1 | 60.5% | 38.7% | 40.5% | 0.667% (active) | -19.7% (active) | 1.19% (active) | 20.7% | 3.48% (active) |
| O=C1[C@@H]2Cc3c([nH]c4ccccc34)[C@H](c3ccc(Br)cc3)N2C(=O)CN1C1CCN(Cc2c(Cl)cccc2Cl)CC1 | 88.5% | 110% | 100% | 92.7% | 68.3% | 78.8% | 101% | 99.1% |
| Cn1cc(-c2nn3cc(-c4ccncc4)nc3s2)c2cc(Br)ccc21 | 37.5% | 49.5% | 32.4% | 42.3% | 26.2% | 25% | 58.9% | 65.8% |
| CCCCc1nc2c(N)nc3ccccc3c2n1Cc1ccc(OC)cc1 | 65.3% | 72% | 84% | 68.6% | 59.7% | 32.5% | 85.5% | 83.1% |
| Cc1cccc(N2CCN(C3=C(Cl)C(=O)c4ncccc4C3=O)CC2)c1 | -39.5% (active) | 97.9% | 11.8% | 11% | 5.92% (active) | -16.3% (active) | 107% | 92.2% |
| Cc1ccc(S(=O)(=O)NCCCNc2nc(Nc3ccc(N4CCN(C)CC4)cc3)nc3ccsc23)cc1 | 17.2% | -1% (active) | 0.595% (active) | 20.5% | 19% | 5.69% (active) | 27.3% | 35.8% |
| CCOC(=O)c1cccnc1Nc1ccc(NC(=O)Nc2ccc(Cl)c(C(F)(F)F)c2)cc1 | -1.09% (active) | 60.9% | 53.1% | 37.1% | 17.8% | 16.4% | 50.4% | 17.5% |
| CN1CCN(Cc2ccc(NC(=O)c3cncc(C#Cc4cnc5ccc(OC6CCOCC6)nn45)c3)cc2C(F)(F)F)CC1 | -56.1% (active) | -82.7% (active) | -81.6% (active) | -18.2% (active) | -67.1% (active) | -89.5% (active) | -68.5% (active) | -68.5% (active) |
| O=C(COc1ccc(/C=C2\C(=O)Nc3cc(Cl)ccc32)cc1)Nc1ccc(Cl)cc1 | 68% | 70.3% | 51.2% | 55.3% | 47.1% | 54.8% | 96.1% | 36.4% |
| NS(=O)(=O)c1ccc(Nc2nc(N/N=C/c3ccc4c(c3)OCO4)nc(Nc3ccccc3)n2)cc1 | 54.7% | 76.7% | 59.2% | 49.8% | 18.7% | 36.7% | 23.2% | 70.4% |
| O=C1Nc2ccccc2/C1=C/c1ccc(OCC(=O)c2ccccc2)cc1 | 97.6% | 118% | 102% | 102% | 88.7% | 94.4% | 105% | 99.9% |
| C=C(C)[C@@H]1CC[C@]2(C(=O)N3CCN(C)CC3)CC[C@]3(C)[C@H](CC[C@@H]4[C@@]5(C)CC[C@H](OP(=O)(OCC)OCC)C(C)(C)[C@@H]5CC[C@]43C)[C@@H]12 | 87.8% | 93.9% | 94.2% | 82% | 68.9% | 24% | 94.4% | 94.4% |
| CCN1CCN(c2ccc(NC(=O)Nc3ccc4c(ccn4-c4ccnc(C(=O)NC)c4)c3)cc2C(F)(F)F)CC1 | 90.5% | 73.6% | 70.4% | -56.2% (active) | 5.65% (active) | 58.6% | 93.9% | 36.4% |
| CNc1sc(S(=O)(=O)NC)nc1S(=O)(=O)c1ccc(C)cc1 | 93.5% | 99.5% | 105% | 109% | 87.6% | 100% | 103% | 103% |
| Cc1ccc(C(=O)CSc2nnc(-c3ccc(-c4ccc(Cl)cc4)nc3C)o2)cc1 | 92.1% | 107% | 103% | 103% | 81% | 98.1% | 103% | 97.2% |
| COc1cc2oc(-c3cccc(NC(=O)[C@@H](N)C(C)C)c3)cc(=O)c2c(OC)c1OC | 87.3% | 104% | 109% | 105% | 92.9% | 98.6% | 109% | 101% |
| Cc1ccc(/C=N/Nc2nc(Nc3ccccc3)nc(Nc3ccc(S(N)(=O)=O)cc3)n2)cc1 | 54.5% | 76.5% | 69.4% | 92.3% | 26.5% | 51.3% | 74.1% | 66% |
| CN1CCN(c2ccc(Nc3nc(NCCNS(=O)(=O)c4ccccc4)c4sccc4n3)cc2)CC1 | 86.3% | 108% | 105% | 101% | 92.1% | 96% | 106% | 103% |
| Cc1cc(NS(=O)(=O)c2ccc(NC(=O)CSc3nc4ccccc4c(=O)n3-c3ccccc3)cc2)no1 | 90% | 97.1% | 98% | 98.9% | 91.4% | 94.6% | 96.9% | 94.5% |
| CSc1ccc(C(=NNS(=O)(=O)c2ccc(C)cc2)c2ccc(Cl)cc2)cc1 | 89.7% | 118% | 106% | 102% | 88.2% | 98.2% | 103% | 97.1% |
| COC(=O)c1cccc(NC2=CC(=O)C(C)=C(C)C2=O)c1 | 64.4% | 101% | 101% | 104% | 71.3% | 66.7% | 110% | 97.1% |
| Cc1ccc(S(=O)(=O)NCCCNc2nccc(-c3[nH]c(-c4ccccc4)nc3-c3ccc(F)c(O)c3)n2)cc1 | 71.1% | 93.1% | 17.6% | 115% | 73.5% | 69.6% | 127% | 83.9% |
| COc1cccc2c1[C@H](OC)[C@]13O[C@@]1(C2=O)[C@H](O)[C@H](C)[C@@](O)(C(=O)[C@@H]1O[C@H]1C)[C@@H]3O | -11.8% (active) | -39.6% (active) | -72.7% (active) | -14.7% (active) | -21.3% (active) | -26.8% (active) | -79.3% (active) | -31.1% (active) |
| Nc1cc(C(=O)N/N=C\c2ccc(OC(F)F)c(OC3CCCC3)c2)nn1CC(O)c1ccccc1 (stereo not given) | 83.6% | 118% | 103% | 103% | 89% | 103% | 114% | 95.6% |
